The results in this text go back to PubChem BioAssay.

Records with an inconclusive call do not appear. Activity calls are given as the source filed them. Unless noted, the rule behind the calls is not given here.

As a reminder, the inhibition is the change of the read-out against control, counted positive when it falls.

Experiment [1] deals with GTPase HRas (Homo sapiens) (UniProt P01112). Nature of the experiment: Ras wt fluorescent GTP loading blockade – biochemical, wildtype, multiplex bead flow cytometry, dose response (AID 1335;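 active = fitted half-maximal concentration within 10 nM to 100 µM, steepness 0.5 to 2, significant signal drop, low assay interference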). The note with it: bead-based flow cytometry, Bodipy-GTP binding to GST-Ras; at 100 µM (top of the series). For orientation: A flow cytometer gives signals particle by particle.
Experiment [2] can be described thus: rapamycin-like changes in RPL19A-GFP expression – cell-based, S. cerevisiae, multiplex flow cytometry, primary screen (AID 1862; in the data active = percent of DMSO control GFP below about 86%;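 note: lower values mimic rapamycin by blocking the RPL19A rise seen in DMSO cells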). As to conditions: S. cerevisiae RPL19A-GFP strain, flow cytometry fluorescence, 3 h; at 10 µM; stronger effect = lower value.
The nature of experiment [3]: TOR pathway GLN3 branch reporter MEP2-GFP changes – S. cerevisiae, multiplex flow cytometry, primary screen (AID 1867;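 active = GFP response, as percent of the DMSO control, above the screen-wide mean plus 3 SD, about 139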;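 note: median GFP channel fluorescence of barcode-gated MEP2-GFP cells measured by flow cytometry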). The note with it: S. cerevisiae MEP2-GFP strain, 3 h, at 10 µM, stronger effect = higher value.
A short description of experiment [4]: TOR pathway RTG branch CIT2 reporter changes – S. cerevisiae, GFP fusion, multiplex flow cytometry, primary screen (AID 1870;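 active = percent response above a set limit, the screen-wide mean plus 3 SD, cut at about 130% in these data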;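 note: barcoded CIT2-GFP strain pooled with four other GFP strains with rapamycin as positive control; median GFP fluorescence per well over plate mean of DMSO wells so 100% = DMSO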). The note with it: S. cerevisiae CIT2-GFP expression, 3 h, at 10 µM, stronger effect = higher value.
Experiment [5] can be described thus: TOR pathway LAP4-GFP level changes – S. cerevisiae, multiplex flow cytometry, primary screen (AID 1873;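 active = GFP signal, as percent of the solvent control, above the screen mean plus 3 SD, about 149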). The note with it: S. cerevisiae LAP4-GFP expression, 3 h, at 10 µM, stronger effect = higher value.
Experiment [6] in a line: yeast AGP1-GFP level changes, GLN3 branch – cell-based, multiplex flow cytometry, S. cerevisiae, primary screen (AID 1887;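 active = GFP signal above the screen-wide mean plus 3 SD, that is over about 124.5% of the solvent control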;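 note: AGP1-GFP fusion strain of S. cerevisiae within a five-strain barcoded multiplex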). As to conditions: 3 h, at 10 µM, stronger effect = higher value.
Experiment [7] is described as follows: reduced mouse 2C T cell binding to pMHC/ICAM-1 vesicles – MLPCN validation set, flow cytometry, LFA-1/ICAM-1 modulator project, pilot screen (AID 2523;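 active = response below a set limit, under 55% cells CD8-positive and vesicle-bound, and CD8 cells' 90th-percentile brightness under 279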;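 for vesicle binding response: mean PE anti-B7-1 fluorescence of CD8+ cells relative to row control; 100% = QL9-loaded vesicles with DMSO vehicle in the same plate row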). The note with it: 2C mouse CD8+ T cells, at 7 µM, stronger effect = lower value; double positive events: measured here: CD8+/vesicle+ event percentage.
Experiment [8] has as its target Integrin beta-1 (Homo sapiens) + Integrin alpha-4 (Homo sapiens) (UniProt P13612+P05556). The experiment can be described thus: alpha4beta1 integrin LIBS antibody binding reduction – U937 cells, HUTS-21 mAb, flow cytometry, validation set, VLA-4 allosteric modulator project, pilot screen (AID 2674;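 active = inhibition above 50%, about 3 SD of the validation set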;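 note: antibody binding induced by the VLA-4 ligand LDV present at three times its Kd; 0% = LDV ligand with antibody and no compound and 100% = antibody without LDV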). The note with it: HUTS-21 LIBS mAb binding, at 6.7 µM, stronger effect = higher value.

The nature of experiment [9]: calorie-restriction mimetic ROS inhibitors, yeast – validation compound set, pilot screen (AID 2706;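 active = superoxide response below 65% of plate, a cut near 3 SD across the whole screen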;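 note: yeast exposed to compound for one week at 30 degrees C before staining; 100% = mean of all compound wells on the same plate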). As to conditions: S. cerevisiae aging, superoxide DHE fluorescence; at 10 µM; stronger effect = lower value.
Experiment [10] addresses Beta-adrenergic receptor kinase 1 (Homo sapiens) (UniProt P25098). The experiment can be described thus: GRK2 binders displacing RNA aptamer, biochemical, validation, human GRK2, bead flow cytometry (AID 488806;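 active = aptamer binding inhibition above 30%, about 3 SD of noise from non-fluorescent compounds; inactive = inhibition at or below 30%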). The note with it: bead-bound GRK2, FAM-aptamer displacement, at 10 µM, stronger effect = higher value.
The target in experiment [11] is Beta-2 adrenergic receptor (Homo sapiens) (UniProt P07550). The experiment can be described thus: agonist-induced loss of surface beta2AR – cell-based, FAP fluorogen, flow cytometry, validation set, pilot screen (AID 504459;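 active = percent response above 42, roughly 3 SD of non-fluorescent test compounds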;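 note: agonist-driven loss of surface beta2AR via internalization measured by FAP dye flow cytometry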). The note with it: Am2.2-beta2AR cells, at 10 µM, stronger effect = higher value.
Experiment [12] concerns the target AP-2 complex subunit beta (Homo sapiens) (UniProt P63010). Nature of the experiment: beta-arrestin/AP2 interaction blockers – biochemical, validation set, GST-AP2 beads, flow cytometry, pilot screen (AID 504541;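 active = inhibition above 54%, about 3 SD of non-fluorescent compounds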;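 note: AP2 carries R879A mutation and is captured from E. coli lysate; bead-bound FITC arrestin peptide fluorescence measuring arrestin peptide binding to AP2; 0% = DMSO wells and 100% = excess unlabeled arrestin peptide control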). The note with it: FITC arrestin peptide, at 10 µM, stronger effect = higher value.
Experiment [13] is described as follows: cytosolic pH regulators acting via V-ATPase – S. cerevisiae, pHLuorin, HTS validation (AID 504600; in the data active = response above about 15%;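 note: plate controls were DMSO for no effect and reference compound for full effect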). The note with it: V-ATPase proton transport, at 10 µM, stronger effect = higher value.
Experiment [14] concerns anti-desmoglein-3 scFv antibody binding to human DSG3. The experiment can be described thus: blockers of pathogenic pemphigus antibody–desmoglein-3 binding – biochemical, validation compound set, bead-based, flow cytometry, pilot screen (AID 588368;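 active = binding below the plate cutoff, the plate median minus 3 SD, with a reading above zero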;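 note: signal is the median channel fluorescence of bead-bound GFP antibody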). As to conditions: Protein G beads, DSG3-Fc, scFv-GFP binding, at 10 µM, stronger effect = lower value.
Experiment [15] has as its system Botulinum neurotoxin type F light chain protease (Clostridium botulinum). Nature of the experiment: Clostridium botulinum type F light chain protease inhibitors, microsphere substrate cleavage, validation (AID 588459). The note with it: multiplex microsphere protease substrate cleavage assay, flow cytometry; at 10 µM; stronger effect = higher value.
Experiment [16] addresses Botulinum neurotoxin type A (Clostridium botulinum) (UniProt P0DPI0). The experiment can be described thus: BoNT/A light chain protease inhibitors, biochemical, multiplex microsphere flow cytometry, validation set (AID 588460). As to conditions: at 10 µM, stronger effect = higher value.
Experiment [17] deals with Lethal factor (Bacillus anthracis) (UniProt P15917). Nature of the experiment: Bacillus anthracis lethal factor inhibition, microsphere flow cytometry protease assay, validation at 10 µM (AID 588461). As to conditions: multiplex microsphere protease cleavage assay, stronger effect = higher value.
The nature of experiment [18]: Nile Red efflux blockade in pump-expressing yeast – validation compound set, multiplex, phenotypic, pilot screen (AID 588506;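 active = efflux inhibition above 0.42, the validation set average plus 4 SD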;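 note: Nile Red retained in cells so higher fluorescence means more efflux inhibition; 0 = negative control wells and 1 = enniatin B 25 µM full block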). As to conditions: S. cerevisiae pump-expressing triplex, Nile Red efflux flow cytometry; at 10 µM; stronger effect = higher value.
Experiment [19] addresses ATP-binding cassette sub-family B member 6 (Homo sapiens) (UniProt Q9NP58). The experiment can be described thus: blockers of ABCB6-driven porphyrin uptake – K562-ABCB6 cells, flow cytometry, validation set, pilot screen (AID 588550;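 active = inhibition above the screen-wide mean plus 3 SD, about 51%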;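 note: 0% = DMSO wells and 100% = benzethonium chloride 70 µM positive control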). The note with it: K562-ABCB6 porphyrin accumulation, 1 h, at 10 µM, stronger effect = higher value.
The nature of experiment [20]: AML differentiation inducers, ER-HoxA9 marrow cells – cell-based, GFP/MAC1 double positive, flow cytometry, validation set, primary screen (AID 588685;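 active = differentiation response of at least 50%, scaled between solvent and reference control, from cells with both markers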;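 note: compound exposure lasts four days before antibody staining and flow analysis; 0% = DMSO wells and 100% = 5 µM fulvestrant positive control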). As to conditions: stronger effect = higher value.

Sequence of ATP-binding cassette sub-family B member 6 (Homo sapiens) (Q9NP58 whole entry, looked up): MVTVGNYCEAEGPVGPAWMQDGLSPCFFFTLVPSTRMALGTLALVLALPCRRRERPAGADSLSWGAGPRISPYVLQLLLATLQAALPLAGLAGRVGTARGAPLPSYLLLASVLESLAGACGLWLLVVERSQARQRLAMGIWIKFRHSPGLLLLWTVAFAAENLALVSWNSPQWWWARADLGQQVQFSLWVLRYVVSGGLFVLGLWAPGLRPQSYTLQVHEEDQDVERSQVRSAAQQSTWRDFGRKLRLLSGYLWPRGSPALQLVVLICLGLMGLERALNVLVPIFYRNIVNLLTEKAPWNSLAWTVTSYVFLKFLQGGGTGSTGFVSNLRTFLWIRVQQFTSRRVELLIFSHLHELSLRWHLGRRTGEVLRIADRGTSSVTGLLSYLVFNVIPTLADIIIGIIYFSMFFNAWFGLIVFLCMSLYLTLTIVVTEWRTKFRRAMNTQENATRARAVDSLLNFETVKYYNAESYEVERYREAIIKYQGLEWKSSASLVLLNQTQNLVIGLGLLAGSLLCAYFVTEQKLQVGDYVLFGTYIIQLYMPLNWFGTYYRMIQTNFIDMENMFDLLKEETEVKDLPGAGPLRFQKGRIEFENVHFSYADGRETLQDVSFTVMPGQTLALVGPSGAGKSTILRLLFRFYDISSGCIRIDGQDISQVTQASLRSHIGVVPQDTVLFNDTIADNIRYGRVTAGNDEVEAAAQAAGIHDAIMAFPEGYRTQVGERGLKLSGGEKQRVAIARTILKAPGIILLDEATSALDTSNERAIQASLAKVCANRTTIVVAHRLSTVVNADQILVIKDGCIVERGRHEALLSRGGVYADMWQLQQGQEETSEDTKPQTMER
Sequence of GTPase HRas (Homo sapiens) (P01112 whole entry, looked up): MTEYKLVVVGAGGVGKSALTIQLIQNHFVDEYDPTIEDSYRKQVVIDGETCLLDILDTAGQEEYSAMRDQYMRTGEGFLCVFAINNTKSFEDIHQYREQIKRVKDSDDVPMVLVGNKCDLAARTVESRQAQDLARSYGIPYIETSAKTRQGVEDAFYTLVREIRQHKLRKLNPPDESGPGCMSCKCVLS
Sequence of Lethal factor (Bacillus anthracis) (P15917 whole entry, looked up): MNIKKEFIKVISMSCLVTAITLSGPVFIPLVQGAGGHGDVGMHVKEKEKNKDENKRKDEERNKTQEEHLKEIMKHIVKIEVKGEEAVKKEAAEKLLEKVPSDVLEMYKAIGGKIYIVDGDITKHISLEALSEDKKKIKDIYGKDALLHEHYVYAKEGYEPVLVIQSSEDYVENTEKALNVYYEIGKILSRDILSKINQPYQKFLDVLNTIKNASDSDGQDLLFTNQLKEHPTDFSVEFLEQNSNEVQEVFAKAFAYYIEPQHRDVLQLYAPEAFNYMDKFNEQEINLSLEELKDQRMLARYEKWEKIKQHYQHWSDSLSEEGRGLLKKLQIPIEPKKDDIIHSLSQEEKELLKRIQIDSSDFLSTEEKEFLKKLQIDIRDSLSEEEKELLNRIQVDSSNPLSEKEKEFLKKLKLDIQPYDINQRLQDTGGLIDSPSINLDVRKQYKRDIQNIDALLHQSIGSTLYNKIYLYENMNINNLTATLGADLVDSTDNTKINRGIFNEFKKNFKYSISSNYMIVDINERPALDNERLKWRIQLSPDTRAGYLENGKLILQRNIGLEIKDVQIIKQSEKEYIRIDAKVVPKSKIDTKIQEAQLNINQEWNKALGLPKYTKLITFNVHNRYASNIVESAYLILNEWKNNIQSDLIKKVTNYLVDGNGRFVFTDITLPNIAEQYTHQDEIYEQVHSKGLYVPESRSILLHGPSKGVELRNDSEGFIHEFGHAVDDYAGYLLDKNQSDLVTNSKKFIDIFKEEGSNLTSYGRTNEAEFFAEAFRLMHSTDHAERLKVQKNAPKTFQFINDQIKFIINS
Sequence of Beta-adrenergic receptor kinase 1 (Homo sapiens) (P25098 whole entry, looked up): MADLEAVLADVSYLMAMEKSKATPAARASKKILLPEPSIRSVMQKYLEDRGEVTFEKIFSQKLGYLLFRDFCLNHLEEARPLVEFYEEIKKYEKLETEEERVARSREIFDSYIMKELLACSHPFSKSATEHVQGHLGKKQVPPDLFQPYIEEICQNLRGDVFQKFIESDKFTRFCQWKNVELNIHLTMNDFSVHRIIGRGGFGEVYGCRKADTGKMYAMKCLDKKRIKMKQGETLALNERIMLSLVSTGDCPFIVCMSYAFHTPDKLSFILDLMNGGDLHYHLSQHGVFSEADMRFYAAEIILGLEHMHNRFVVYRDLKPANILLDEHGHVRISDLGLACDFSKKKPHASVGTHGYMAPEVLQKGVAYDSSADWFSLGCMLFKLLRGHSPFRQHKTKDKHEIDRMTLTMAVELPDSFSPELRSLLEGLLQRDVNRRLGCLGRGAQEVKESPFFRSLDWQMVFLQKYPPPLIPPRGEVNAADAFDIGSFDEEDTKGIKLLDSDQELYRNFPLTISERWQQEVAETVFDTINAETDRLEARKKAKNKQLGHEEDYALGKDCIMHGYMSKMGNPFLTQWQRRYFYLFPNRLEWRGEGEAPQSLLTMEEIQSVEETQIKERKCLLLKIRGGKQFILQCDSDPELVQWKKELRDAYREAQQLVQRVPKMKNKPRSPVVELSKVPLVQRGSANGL
Sequence of Integrin beta-1 (Homo sapiens) + Integrin alpha-4 (Homo sapiens) (P05556 whole entry, looked up): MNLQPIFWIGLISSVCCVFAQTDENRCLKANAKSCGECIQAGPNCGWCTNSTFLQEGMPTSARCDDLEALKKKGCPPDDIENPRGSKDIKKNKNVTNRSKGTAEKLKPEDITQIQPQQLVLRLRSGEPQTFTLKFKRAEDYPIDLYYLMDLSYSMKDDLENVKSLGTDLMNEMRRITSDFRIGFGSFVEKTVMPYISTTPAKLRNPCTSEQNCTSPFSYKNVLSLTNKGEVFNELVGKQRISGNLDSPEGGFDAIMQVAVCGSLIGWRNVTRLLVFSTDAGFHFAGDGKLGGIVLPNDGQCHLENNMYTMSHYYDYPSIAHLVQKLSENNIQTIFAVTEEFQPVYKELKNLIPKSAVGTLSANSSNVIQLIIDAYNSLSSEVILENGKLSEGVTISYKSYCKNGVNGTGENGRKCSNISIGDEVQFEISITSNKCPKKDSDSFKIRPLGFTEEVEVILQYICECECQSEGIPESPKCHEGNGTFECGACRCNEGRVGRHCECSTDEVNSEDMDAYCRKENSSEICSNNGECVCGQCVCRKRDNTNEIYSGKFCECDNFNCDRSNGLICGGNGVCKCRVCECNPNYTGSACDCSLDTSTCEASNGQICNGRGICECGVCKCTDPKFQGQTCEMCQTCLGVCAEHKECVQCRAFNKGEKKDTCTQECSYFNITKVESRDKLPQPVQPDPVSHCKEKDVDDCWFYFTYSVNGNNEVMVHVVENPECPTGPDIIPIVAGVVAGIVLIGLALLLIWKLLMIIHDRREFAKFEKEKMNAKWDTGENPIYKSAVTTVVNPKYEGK
Sequence of Integrin beta-1 (Homo sapiens) + Integrin alpha-4 (Homo sapiens) (P13612 whole entry, looked up): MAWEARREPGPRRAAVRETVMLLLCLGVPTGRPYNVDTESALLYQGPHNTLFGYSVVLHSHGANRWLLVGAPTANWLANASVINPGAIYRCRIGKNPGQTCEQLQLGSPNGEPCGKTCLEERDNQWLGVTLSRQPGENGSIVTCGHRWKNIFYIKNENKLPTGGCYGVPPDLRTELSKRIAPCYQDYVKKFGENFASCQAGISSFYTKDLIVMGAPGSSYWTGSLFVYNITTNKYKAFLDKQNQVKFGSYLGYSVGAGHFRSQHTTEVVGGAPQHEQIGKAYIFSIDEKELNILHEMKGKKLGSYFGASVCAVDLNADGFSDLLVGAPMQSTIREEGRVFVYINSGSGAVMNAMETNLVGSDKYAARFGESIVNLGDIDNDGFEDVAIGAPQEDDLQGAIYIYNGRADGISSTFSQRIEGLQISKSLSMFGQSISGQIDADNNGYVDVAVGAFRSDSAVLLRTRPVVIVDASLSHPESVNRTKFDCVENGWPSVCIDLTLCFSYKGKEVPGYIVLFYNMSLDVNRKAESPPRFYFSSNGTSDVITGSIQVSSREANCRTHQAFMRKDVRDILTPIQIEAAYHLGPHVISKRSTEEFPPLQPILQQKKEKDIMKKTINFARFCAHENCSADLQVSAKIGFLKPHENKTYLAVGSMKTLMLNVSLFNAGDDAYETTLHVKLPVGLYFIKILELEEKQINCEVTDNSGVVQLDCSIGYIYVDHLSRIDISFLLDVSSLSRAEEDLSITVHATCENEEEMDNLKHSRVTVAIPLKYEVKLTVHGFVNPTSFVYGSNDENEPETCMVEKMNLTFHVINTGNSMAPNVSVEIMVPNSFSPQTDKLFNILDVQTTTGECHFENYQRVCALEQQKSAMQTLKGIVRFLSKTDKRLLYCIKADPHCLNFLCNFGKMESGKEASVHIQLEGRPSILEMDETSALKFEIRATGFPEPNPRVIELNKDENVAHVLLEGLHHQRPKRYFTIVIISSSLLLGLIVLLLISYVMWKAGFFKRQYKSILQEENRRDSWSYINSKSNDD
Sequence of Beta-2 adrenergic receptor (Homo sapiens) (P07550 whole entry, looked up): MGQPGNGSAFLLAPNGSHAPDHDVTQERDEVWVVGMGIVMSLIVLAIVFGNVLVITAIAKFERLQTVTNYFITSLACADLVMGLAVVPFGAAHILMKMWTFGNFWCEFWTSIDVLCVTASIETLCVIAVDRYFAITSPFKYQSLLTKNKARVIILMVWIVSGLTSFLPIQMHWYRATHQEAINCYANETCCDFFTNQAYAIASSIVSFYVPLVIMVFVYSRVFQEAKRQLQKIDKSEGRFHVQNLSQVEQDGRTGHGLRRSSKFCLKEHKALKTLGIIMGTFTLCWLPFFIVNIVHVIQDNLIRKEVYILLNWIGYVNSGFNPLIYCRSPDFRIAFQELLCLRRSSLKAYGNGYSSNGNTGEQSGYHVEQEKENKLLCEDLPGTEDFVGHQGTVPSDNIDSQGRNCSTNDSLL

Take `O=c1[nH]c(=S)[nH]c(O)c1N=Nc1cc2c(cc1[N+](=O)[O-])OCO2`: the GTP binding, percent of control in [1] amounted to 66.6%.
For `Cc1ccc(C)c(OCCCn2cc(C(=O)O)c3ccccc32)c1`, the GTP binding, percent of control in experiment [1] is 88.6%.
Regarding `O=C1CN=C(c2ccccc2)c2cc(Br)ccc2N1Cc1cc(=O)n2ccccc2n1`, the GTP binding, percent of control in [1] was 64.5%.
Same read-out and setting: with `Cc1ccccc1OCCCn1cc(C(=O)O)c2ccccc21` the figure was 92.4%.
As for `C#C[C@]1(O)CC[C@H]2[C@@H]3CCC4=CC(=O)CC[C@]4(C)[C@H]3CC[C@@]21C`, the percent of DMSO control GFP in [2] was 88.7% (inactive). Further, the GFP response vs DMSO in experiment [3] was 140% (active); in experiment [5] it was 80.9% (inactive). Moreover, in [4], the percent response of DMSO control is 106% (inactive). In [6], the GFP response, % of DMSO is 87.7% (inactive). Moreover, in experiment [7], the double positive events was 64.1%. For the same compound, the vesicle binding response in [7] is 255% (inactive). The inhibition in experiment [8] is 3.55% (inactive); in [12] it was 14.2% (inactive); in experiment [15], 2.5% (inactive); in experiment [16], -0.5% (inactive); in experiment [17] it was -1.2% (inactive); in experiment [19] it was 9% (inactive). In addition, in experiment [9], the superoxide response (% of plate) was 97.8% (inactive). Also, the aptamer binding inhibition in experiment [10] is 1% (inactive). Moreover, the response in experiment [11] was -8% (inactive); in experiment [13] it was -3.36% (inactive). Also, in experiment [14], the binding (% of control) is 102% (inactive). For the same compound, the efflux inhibition (fraction of control) in [18] was 0.3 (inactive). In experiment [20], the differentiation response is -0.82% (inactive).
Compound `CN(C)c1ccc(/C=C/C=C2/C(=O)NC(=O)N(c3ccccc3)C2=O)cc1` came in with a GTP binding, percent of control in experiment [1] of 81.4%.
In turn, `CCOC(=O)c1c(NC(=O)c2c(N)n(CCCOC)c3nc4ccccc4nc23)sc2c1CCCC2` displayed a GTP binding, percent of control in experiment [1] of 144%.
Still for that read-out and setting: next, `COCCCn1c(N)c(C(=O)Nc2sc3c(c2C(=O)OC)CCCC3)c2nc3ccccc3nc21`: 51.7%; `O=c1[nH]c(=S)[nH]c(O)c1N=Nc1ccc(S(=O)(=O)N2CCc3ccccc32)cc1`: 95.9%.
As to `CCN(CC)c1ccc(/C=N/c2sc3c(c2C#N)C2CCN3CC2)c(O)c1`, the GTP binding, percent of control in experiment [1] came out at 104%.
`CC12CN3CC(C)(CN(C1)C31CCOCC1)C2=O`: the percent of DMSO control GFP in [2] was 92.6% (inactive). In addition, the values for the GFP response vs DMSO in experiment [3] and in [5] were 145% (active) and 90.2% (inactive), respectively. For the same compound, the percent response of DMSO control in experiment [4] was 101% (inactive). In experiment [6], the GFP response, % of DMSO is 94.5% (inactive). This compound also displayed a double positive events in experiment [7] of 65.1%. Besides, the vesicle binding response in [7] was 166% (inactive). The inhibition in experiment [8] is 5.49% (inactive); in experiment [12], 40.7% (inactive); in [15], 1.2% (inactive); in experiment [16], 0.1% (inactive); in experiment [17], -2.4% (inactive); in experiment [19] it was 13% (inactive). Moreover, the superoxide response (% of plate) in experiment [9] is 90% (inactive). The aptamer binding inhibition in experiment [10] was 2% (inactive). The values for the response in [11] and in [13] were 3.7% (inactive) and -6.81% (inactive), respectively. Moreover, the binding (% of control) in experiment [14] was 100% (inactive). Also, in [18], the efflux inhibition (fraction of control) was -0.09 (inactive). Besides, the differentiation response in experiment [20] is -2.46% (inactive).
Take `C[C@]12CC[C@@H](O)C[C@@H]1CC[C@@H]1[C@@H]2CC[C@]2(C)[C@@H](O)CC[C@@H]12`: the percent of DMSO control GFP in experiment [2] is 95.4% (inactive). Besides, the GFP response vs DMSO in [3] is 107% (inactive); in [5], 150% (active). Besides, the percent response of DMSO control in [4] is 83% (inactive). The GFP response, % of DMSO in experiment [6] is 106% (inactive). The compound also yielded a double positive events in experiment [7] of 58.5%. Further, in [7], the vesicle binding response is 122% (inactive). For the same compound, the inhibition in [8] was -7.79% (inactive); in [12], -7.18% (inactive); in experiment [15], 1.2% (inactive); in experiment [16], 0.9% (inactive); in experiment [17], 3.5% (inactive); in [19], 7% (inactive). Further, the superoxide response (% of plate) in [9] is 98% (inactive). Further, the aptamer binding inhibition in experiment [10] was 3% (inactive). In addition, the response in [11] was 0.4% (inactive); in experiment [13], 2.4% (inactive). Further, the binding (% of control) in [14] was 103% (inactive). For the same compound, the efflux inhibition (fraction of control) in experiment [18] was 0.08 (inactive). In experiment [20], the differentiation response was -13.3% (inactive).
